Screens from PubChem BioAssay.
NPR1 antag – Natriuretic polypeptide receptor (hNpr1) antagonism - Primary qHTS. HEK293 hNpr1 GloSensor cGMP, ANP-stimulated luminescence. Potency, µM (doses to about 46.3 µM), inactives show top-dose activity change, negative = inhibition, actives largely listed as inhibitors. 76,000 tested, 1.6% active; calls by dose curve; also: nearly all actives have a fitted effect of over 60% in size
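Compound pre-incubated 30 min at room temperature on GloSensor-loaded HEK293 cells stably carrying hNpr1 and the pGS-40F cGMP biosensor. Stimulation uses hNppA at 0.1 nM final; luminescence is taken at baseline and 20 min post-agonist.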
FLuc inh – Firefly luciferase inhibition profiling of diverse chemical library using quantitative high-throughput screening; Luciferin 4-monooxygenase (Photinus pyralis), P08659; purified P. pyralis luciferase, luminescence, biochemical; Potency, µM (doses to about 115 µM), usual class: inhibitors; 76,000 tested, 2.5% active; also: nearly all actives have a fitted effect of over 65% in size
Target sequence (P08659 whole entry, looked up): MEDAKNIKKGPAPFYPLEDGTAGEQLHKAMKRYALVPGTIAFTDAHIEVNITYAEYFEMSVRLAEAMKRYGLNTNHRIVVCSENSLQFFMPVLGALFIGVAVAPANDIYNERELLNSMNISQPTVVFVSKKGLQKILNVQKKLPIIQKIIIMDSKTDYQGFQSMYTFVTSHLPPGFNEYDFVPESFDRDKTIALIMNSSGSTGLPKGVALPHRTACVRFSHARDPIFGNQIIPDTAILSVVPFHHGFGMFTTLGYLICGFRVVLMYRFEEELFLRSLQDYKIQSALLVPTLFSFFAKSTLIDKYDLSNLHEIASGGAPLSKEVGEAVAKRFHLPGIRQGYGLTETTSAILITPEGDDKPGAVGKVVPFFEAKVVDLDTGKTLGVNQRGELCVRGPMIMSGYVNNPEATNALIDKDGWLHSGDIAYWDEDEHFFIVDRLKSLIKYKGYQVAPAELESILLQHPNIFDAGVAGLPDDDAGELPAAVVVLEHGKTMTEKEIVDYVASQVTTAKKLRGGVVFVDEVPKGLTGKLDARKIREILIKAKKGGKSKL
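Inhibitors were tested against purified firefly luciferase in a biochemical, low-substrate format (both substrates at 10uM) and luminescence measured with a CCD imager.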
HEK293 tox – Cytotoxic Profiling in HEK 293 Cell Line of Diverse Libraries Using Quantitative High-Throughput Screening; HEK 293 viability, ATP luminescence (CellTiter-Glo), 48-72 h; Potency, µM (titrated, usually from 115 µM), inactives show at the top dose activity change, negative = cytotoxicity, usual class: inhibitors; 94,000 tested, 6.6% active; AID 1345083, 2018; also: nearly all actives have a fitted effect of over 60% in size
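HEK 293 seeded at 250 cells/well receive compound via pintool. After 48 or 72 hr at 37 degree Celsius, 5% CO2 and 95% humidity, CellTiter-Glo is dispensed and luminescence read following 10 min at room temperature.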
NIH3T3 tox – Cytotoxic Profiling in NIH 3T3 Cell Line of Diverse Libraries Using Quantitative High-Throughput Screening. Potency, µM (series often up to 96.7 µM), for inactives: at the top dose activity change, negative = cytotoxicity, most hits filed as inhibitors. NIH 3T3 viability, CellTiter-Glo ATP luminescence, 48-72 h. AID 1345082, 2018. 94,000 tested, 4.3% active; also: nearly all actives have a fitted effect of over 55% in size
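Viability of NIH 3T3 cells after 48 or 72 hr compound treatment at 37 °C was assessed by CellTiter-Glo, with luminescence imaged following a 10 min room-temperature step.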
Numbers without * were called inactive; i = inactive; ? = inconclusive; . = no result shown; ! = not active in a repeat; [ ] = dose if it differs, or a comment. In the library only some 11% were active in any assay of this set; here they are far more common. Unless noted, calls follow the shape of the dose curve; as a rule, active = well fitted curve in the direction sought with a large enough effect; inconclusive = small, poorly fitted or top-dose-only effect, or another doubt; inactive = no such curve, though single readings can be large; an effect the other way counts as inactive or inconclusive. % is scaled to controls: 0 for no effect and ±100 for the full control effect; potency is read from the fitted curve at half-maximal effect.

SMILES | NPR1 antag | FLuc inh | HEK293 tox | NIH3T3 tox
Cc1nn(-c2ccccc2)c2c1C(C)N(C1CCN(C(=O)c3ccccc3)CC1)C2=O (centres undefined) | . | . | 35.5µM* | ?
O=C(C1CCCC1)N1CCC(C(=O)N2CCCC(c3nc4ccncc4[nH]3)C2)CC1 (centres undefined) | . | . | -13.0% | -15.5%
COc1cccc(-c2cc3c(=O)n(CCNC(=O)c4cc(C)cc(C)c4)ccn3n2)c1 | -21.8% | ? | -17.7% | -14.8%
COc1ccccc1N1CCN(C(=O)Cn2cccc2-c2nc(-c3ccc(F)cc3)no2)CC1 | -4.0% | i | 39.8µM* | ?
CNC(=O)CCn1ncc2cc(OC3CCc4cccc(-c5ccc(OC)cc5)c43)ccc21 (centres undefined) | -18.7%[70.6 µM] | i | 79.4µM* | 50.1µM*
COc1ccc(C(=O)NCCC2CCN(C(=O)Nc3ccc(C)cc3)CC2)cc1 | -21.4% | ? | 1.9% | -20.9%
Cc1ccc(C(=O)N2CCC(C(NC(=O)c3ccccc3C)C(=O)NCC(C)C)CC2)cc1 (centres undefined) | 5.4% | i | 0.0% | -23.8%
COc1ccc(CC(=O)N2CCCN(c3cc(-c4ccccc4)[nH]n3)CC2)cc1 | 0.0% | i | ? | -25.1%
O=C(Cc1ccccc1)Nc1ccnn1C1CCN(Cc2cc3ccccc3s2)CC1 | ? | i | ? | ?
CN1CCN(c2cc(=O)c3ccnc(-c4cccc(CO)c4)c3o2)CC1 | -3.5%[70.6 µM] | i | -6.5%[172 µM] | ?
O=C(CN1C(=O)COc2ccc(C(=O)COc3ccc(Cl)cc3F)cc21)NC1CCCCC1 | 3.2% | i | 28.2µM* | ?
CN(Cc1ccccc1)C(=O)C1CCCN(Cc2cccc(-c3ccsc3)c2)C1 (centres undefined) | . | . | 39.8µM* | ?
Cn1cc(CN2CCN(C(=O)c3c[nH]c4ccccc34)CC2)ccc1=O | -2.5% | 31.6µM* | -29.6% | -16.1%
CN1CCN(c2ccc(-c3noc([C@@H]4CCCN4CCCc4ccccc4)n3)cn2)CC1 | 4.0%[70.6 µM] | i | ? | 39.8µM*
CN1CC(C(=O)N2CCC(Cc3ccccc3)CC2)NC1=O (centres undefined) | . | . | -14.1%[172 µM] | -32.2%[138 µM]
O=C(Cc1ccccc1F)N1CCOc2ccc(CN3CCc4ccccc4C3)cc2C1 | -29.0% | i | 44.7µM* | -27.8%
CN1CCC(Cn2ccc3c(N4CCOCC4)nc(-c4ccc5cn[nH]c5c4)cc32)CC1 | 1.6%[70.6 µM] | i | 100µM* | 39.8µM*
Cc1cc(=O)n(CC(=O)Nc2ccc(N(C)C)cc2)c(-c2ccc(Cl)cc2)n1 | 0.7% | i | 13.3% | 3.5%
CC(NC(=O)C1(c2ccc(NS(C)(=O)=O)cc2)CCCCC1)c1ccccc1 (centres undefined) | 4.5% | i | -8.7% | -7.9%
Cc1ccc(-c2cc(N3CCCN(C(=O)Cc4ccccc4)CC3)n[nH]2)cc1C | -12.7% | ? | ? | 39.8µM*
Cc1ccc(-n2cc(CN3CCCCC3C(N)=O)c(-c3cccc(C)c3)n2)cc1 (centres undefined) | 5.5% | ? | 50.1µM* | 79.4µM*
O=C(CCCc1cn[nH]c1)N1CCCC(CCc2c(F)cccc2F)C1 (centres undefined) | -20.7% | i | 50.1µM* | ?
CCCC(=O)N1Cc2ccccc2CC2(CCN(C)C2)C1 (centres undefined) | . | . | ? | -14.3%[138 µM]
CCCOc1ccc(CN2C[C@@H](CO)[C@H](c3ccncc3)C2)cc1 | ? | i | ? | -24.4%
O=C(NCC1CCCCC1)c1cc(-c2ccc(F)cc2)c2nncn2n1 | . | . | ? | 6.31µM*
SMILES | NPR1 antag | FLuc inh | HEK293 tox | NIH3T3 tox
COc1ccc(-c2cn3cc(C(=O)NCC4CC4)nc3s2)cc1 | . | . | 63.1µM* | 50.1µM*
COc1ccc(CN2CCn3c(nn(-c4ccc(C(F)(F)F)cc4)c3=O)C2)cc1 | . | . | -18.9% | -21.8%
Cc1ccc(C(=O)N2CCC3(CC2)N=C(c2cccc(Br)c2)NO3)cc1 | ? | i | ? | 15.8µM*
O=c1n(-c2ccc(C(F)(F)F)cc2)nc2n1CCN(Cc1cccc3ccccc13)C2 | -19.3% | i | 28.2µM*! | ?
O=C(C1CCOC1)N1CC(Oc2ccc(-c3nc(-c4ccccc4)no3)cc2)C1 (centres undefined) | 3.16µM* | 14.1µM* | ? | ?
Cc1cn2nc(C(=O)N3CCC(NC(=O)c4nccc5ccccc45)CC3)cc2c(=O)[nH]1 | 19.9% | i | ? | ?
O=C1Cc2c(-c3ccccc3OCc3ccccc3)n[nH]c2CN1Cc1ccccn1 | -9.6%[70.6 µM] | i | 100µM* | ?
COc1ccc(-c2[nH]nc3ncc(C(=O)Nc4ccn(C)n4)nc23)c(C)c1 | -1.1%[70.6 µM] | i | 89.1µM* | ?
Cn1ncc2c(C(=O)NC3CC3)cc(-c3ccc(Cl)cc3)nc21 | . | . | ? | 79.4µM*
CNC(=O)c1cc(C2CC2)nc2c1c(C1CCCN(C(=O)Cc3ccc(OC)cc3)C1)nn2C (centres undefined) | . | . | -18.0% | -11.7%
CN1CC(=O)N(C2CCCC2)Cc2c(NCc3ccc4c(c3)OCO4)ncnc21 | . | . | ? | -29.5%
COCCNC(=O)C1(C)CN(Cc2ccccc2)Cc2ccc(NCC(C)C)nc21 (centres undefined) | -12.2%[70.6 µM] | i | 39.8µM* | 22.4µM*
CNC(=O)N1CCC(C2CCN(S(=O)(=O)c3cccc(C#N)c3)C2)CC1 (centres undefined) | 3.2% | i | 1.4% | ?
O=C(NCc1cccc(C(F)(F)F)c1)c1ccc2oc(-c3ccncc3)nc2c1 | . | . | ? | -15.9%
O=C(c1ccc(CNc2nccc(-c3cccnc3)n2)cc1)N1CCCCC1 | -10.0% | i | 39.8µM* | 50.1µM*
Cc1nn(-c2ccccc2)c2c1C(C(C)C)N(C1CCCN(C(=O)Cc3ccccn3)C1)C2=O (centres undefined) | . | . | ? | -29.8%
CCN1c2cc(C(=O)Nc3cccc(C(C)C)c3)ccc2C(=O)N2CCCCCC21 (centres undefined) | -6.4% | i | 28.2µM* | 31.6µM*
Cn1nc(C(=O)N2CCCN(c3cc(-c4ccccc4)[nH]n3)CC2)c2ccccc21 | -2.2% | i | 28.2µM* | ?
COc1ccc2nc([C@H]3CCN(C(=O)c4ccccc4)C3)[nH]c2c1 | 4.0%[70.6 µM] | i | -15.4%[172 µM] | -13.9%[174 µM]
CCOC(=O)N1CCC(N2CCc3nc(-c4ccc(Cl)cc4)[nH]c3C2)C1 (centres undefined) | -2.5% | i | ? | ?
O=C1Cc2c(-c3ccccc3OCc3ccccc3)n[nH]c2CN1CCOc1ccccc1 | -17.8% | i | ? | ?
COc1cccc(-c2cc(C(=O)N3CCC(c4ccccc4)CC3)c3cnn(C)c3n2)c1 | . | . | 35.5µM* | ?
COc1ccc(NC(=O)c2nc3sccn3c2-c2ccc(OC)cc2)cc1 | . | . | ? | -20.9%
O=C1N[C@@H]2CCN(S(=O)(=O)c3ccccc3)[C@@H]2C(=O)N1c1ccc(Oc2ccccc2)cc1 | 4.9% | i | -20.7% | -4.9%
